GALR2 agonist – agonists of human galanin receptor 2 (GALR2); AID 803; activation, % (test concentration not listed); 140,000 tested, 0.48% active; GALR2-expressing cells, agonist activation read-out; O43603; in the data active = activation above about 5%, passing the limit was not always enough;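 note: 0% = vehicle buffer wells and 100% = reference agonist at full effect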
Target sequence (O43603 whole entry, looked up): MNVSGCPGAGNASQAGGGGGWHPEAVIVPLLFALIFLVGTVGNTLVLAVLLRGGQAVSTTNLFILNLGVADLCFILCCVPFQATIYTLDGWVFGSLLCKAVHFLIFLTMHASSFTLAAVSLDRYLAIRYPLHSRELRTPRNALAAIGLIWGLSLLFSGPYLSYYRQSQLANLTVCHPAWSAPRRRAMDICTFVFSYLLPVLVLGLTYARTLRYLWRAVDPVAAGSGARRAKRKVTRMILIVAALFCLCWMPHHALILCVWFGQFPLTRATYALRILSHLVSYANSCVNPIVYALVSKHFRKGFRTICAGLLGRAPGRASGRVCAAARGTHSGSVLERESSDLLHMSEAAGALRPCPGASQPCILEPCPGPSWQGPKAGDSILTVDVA
MRP reversal – compounds reversing MRP-mediated drug resistance. H69AR cells + 2 uM doxorubicin, CellTiter-Glo, 72 h. differential viability (reversal), % at 10 µM. 85,000 tested, 0.04% active;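 active = viability drop by adding the cancer drug above about 55%, with treated viability meeting a 40% cutoff, limit read from the data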;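 note: viability without doxorubicin minus viability with 2 µM doxorubicin for each compound; larger differential means the compound sensitizes cells more to doxorubicin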
S1P2 agonist – agonists of human S1P2 receptor; O95136; S1P2-expressing cell line, agonist reporter read-out; activation, % at 4.5 µM; 97,000 tested, 0.46% active; AID 729; in the data active = activation above about 16%;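 note: 0% = vehicle low control and 100% = maximal reference agonist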
GALR2 blocker – antagonists of human galanin receptor 2 (GALR2) | O43603 | GALR2-expressing cells, antagonist mode | inhibition, % at 4 µM | 140,000 tested, 0.39% active; in the data active = inhibition above about 27%;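 note: cells stimulated with galanin 1-16 at roughly its EC80; 0% = agonist challenge control and 100% = basal control without agonist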
MRP1 act – MRP-1 activation; H69AR cells + doxorubicin, viability rescue, CellTiter-Glo; viability increase, % at 10 µM; 140,000 tested, 0.61% active; AID 799;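 active = viability gain under doxorubicin at or above a set limit, the compound median plus 3 SD, cut at about 4.7% in these data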;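 note: MRP-1 overexpressing cells given doxorubicin 25 µM after compound pretreatment; 18-22 h compound pretreatment then 72 h with doxorubicin before readout; 0% = doxorubicin-only wells and 100% = vehicle-treated cells without doxorubicin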
S1P2 blocker – blocks the human S1P2 receptor | O95136 | inhibition, % at 5 µM | cell-based S1P2 antagonist assay, inhibition at 5 uM | 97,000 tested, 0.21% active; in the data active = inhibition above about 45%;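 note: CRE beta-lactamase reporter cells expressing human S1P2 stimulated with S1P; 0% = agonist at EC80 alone and 100% = agonist plus reference antagonist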
* marks the source's active call; other numbers are inactive results. This is a sample that favours compounds with a hit; in the whole collection about 1.8% have one here.

`CCNc1ccc2c(Cl)cc(=O)oc2c1` gave GALR2 agonist 6, MRP reversal 7, S1P2 agonist -5, GALR2 blocker 16, MRP1 act -5 and S1P2 blocker 47*.
O=C(COC(=O)c1ccccc1C(=O)c1ccccc1)NCCc1ccccc1 was read as GALR2 agonist 7.0*, GALR2 blocker -2 and MRP1 act -2.
For SC(COCc1ccccc1)CN1CCN(Cc2ccc3c(c2)OCO3)CC1 (stereo not drawn) the results were GALR2 agonist -2, GALR2 blocker -1 and MRP1 act -2.
`COCCCNC(=O)c1c(N)n(/N=C/c2cccs2)c2nc3ccccc3nc12` gave GALR2 agonist 20*, MRP reversal -8, GALR2 blocker -12 and MRP1 act 0.
CN(c1ccccc1)c1ccc(/C=C/[N+](=O)[O-])cc1 was read as GALR2 agonist 5.5*, GALR2 blocker 24 and MRP1 act -5.
`CCn1c2ccc(OC)cc2c2nc3ccccc3nc21` gave GALR2 agonist -1, MRP reversal -21, S1P2 agonist 34*, GALR2 blocker -1, MRP1 act -2 and S1P2 blocker -33.
`CCOC(=O)c1c(NC(=O)c2cccc(N3C(=O)CCC3=O)c2)sc(C)c1C` gave GALR2 agonist -2, S1P2 agonist 16*, GALR2 blocker 3, MRP1 act -3 and S1P2 blocker -10.
For COc1ccc(OC)c(-c2cc(C(=O)Nc3c(C)nn(Cc4ccccc4Cl)c3C)no2)c1 the results were GALR2 agonist 0, MRP reversal 3, S1P2 agonist 1, GALR2 blocker 0, MRP1 act 5.5* and S1P2 blocker -4.
For O=C1C2C3C=CC(C3)C2C(=O)N1/N=C/c1cn(Cc2ccccc2)c2ccccc12 (stereo not drawn) the results were GALR2 agonist -1, S1P2 agonist -1, GALR2 blocker 0, MRP1 act -1 and S1P2 blocker 4.
COc1ccc(-c2c3c(=O)n(C)c(=O)n(C)c3c3nnc4ccccc4n23)cc1 was read as GALR2 agonist -4, MRP reversal 22, S1P2 agonist 0, GALR2 blocker -4 and S1P2 blocker -18.
CCc1ccc(/C(C)=N/Nc2cc(Cl)nc(C)n2)cc1 was read as GALR2 agonist -2, S1P2 agonist -4, GALR2 blocker -2, MRP1 act 7.9* and S1P2 blocker 18.
O=C(NN1C(=O)/C(=C\c2cccnc2)SC1=S)C(c1ccccc1)c1ccccc1 was read as GALR2 agonist -1, GALR2 blocker 2 and MRP1 act 5.5*.
`CCN1CCN(CCNC(=O)C2CCCN(Cc3nc(-c4cccc(Cl)c4)oc3C)C2)CC1` (stereo not drawn) gave GALR2 agonist -3, MRP reversal 20, S1P2 agonist -3, GALR2 blocker -2, MRP1 act -5 and S1P2 blocker 19.
For COc1cc(-c2cc(-c3ccccc3)nc(SCC(=O)Nc3nccs3)c2C#N)cc(OC)c1OC the results were GALR2 agonist -1, S1P2 agonist 31*, GALR2 blocker -3, MRP1 act -4 and S1P2 blocker -23.
For CCN(CC)C(=O)c1ccc(S(=O)(=O)N2CCC(c3nc4ccccc4s3)CC2)cc1 the results were GALR2 agonist 0, MRP reversal -21, S1P2 agonist -2, GALR2 blocker 5, MRP1 act -2 and S1P2 blocker 17.
FC(F)(F)c1cnc2c(-c3ccc(Cl)cc3Cl)noc2c1 was read as GALR2 agonist -1, MRP reversal 0, S1P2 agonist -2, GALR2 blocker -3, MRP1 act 1 and S1P2 blocker -16.
Screening O=C(Nc1ccn(Cc2ccccc2F)n1)c1ccc(COc2cc(Cl)ccc2Cl)o1 returned GALR2 agonist 0, S1P2 agonist -6, GALR2 blocker -7, MRP1 act 7.0* and S1P2 blocker 12.
Cc1ccc2nc3c(cc(C#N)c(=O)n3CC3CCCO3)c(=O)n2c1 (stereo not drawn) was read as GALR2 agonist 6.8*, MRP reversal 12, GALR2 blocker -5 and MRP1 act -1.
`COc1ccc(/C=N/Nc2cc(N(C)C)nc(N(C)C)n2)cc1` gave GALR2 agonist 0, GALR2 blocker 21 and MRP1 act 0.
c1ccc(-c2nc3ccccn3c2NCc2ccc3c(c2)OCO3)cc1 was read as GALR2 agonist -2, MRP reversal 1, S1P2 agonist 174*, GALR2 blocker 0, MRP1 act -4 and S1P2 blocker 6.
For CCc1nn2c(N)c(/C=C3\C=Nc4ccccc43)c(=O)nc2s1 the results were GALR2 agonist -1, GALR2 blocker 4 and MRP1 act 8.2*.
`Cc1ccc(-n2c(C)cc(C=C3C(=O)CC(C)(C)CC3=O)c2C)cc1` gave GALR2 agonist -1, GALR2 blocker -2 and MRP1 act -4.
`COC(=O)Cc1c(C)c2ccc(OCC(=O)N3CCOCC3)cc2oc1=O` gave GALR2 agonist -2, MRP reversal -6, S1P2 agonist -3, GALR2 blocker -1, MRP1 act -2 and S1P2 blocker 3.
`O=C1c2ccccc2C(=O)c2c1cccc2N1CCOCC1` gave GALR2 agonist 0, S1P2 agonist 22*, GALR2 blocker -14, MRP1 act -4 and S1P2 blocker -22.
Screening CCCCC/C(=N\NC(=O)CCC(=O)NCc1ccccc1)c1ccccc1 returned GALR2 agonist -1, GALR2 blocker -3 and MRP1 act -3.
COc1ccc(NC(=O)c2ccc(-c3ccc([N+](=O)[O-])cc3)o2)cc1OC was read as GALR2 agonist 0, GALR2 blocker 4 and MRP1 act -2.
`CCCOc1nc2c(c(=O)n(C)c(=O)n2C)n1CCC` gave GALR2 agonist 7.8*, MRP reversal 8, GALR2 blocker -1 and MRP1 act -3.
CCn1c(SCc2ccc(Cl)cc2)nc2nc3c(cc2c1=O)CCCC3 was read as GALR2 agonist -1, GALR2 blocker -4 and MRP1 act 5.4*.
Screening C/C(=N\NC(=O)c1ccncc1)c1cc2ccccc2oc1=O returned GALR2 agonist 0, GALR2 blocker 5 and MRP1 act 1.
Screening Cc1cc(-c2nnc(SCC(=O)NC3CCCC3)o2)no1 returned GALR2 agonist -1, MRP reversal -1, S1P2 agonist 70*, GALR2 blocker 1, MRP1 act 1 and S1P2 blocker 15.
Cc1ccnc(NC(=O)c2sc3ccccc3c2Cl)c1 was read as GALR2 agonist -2, GALR2 blocker 4 and MRP1 act -2.
For COC(=O)C1=C(C)N(C)C(=O)/C1=C\c1ccco1 the results were GALR2 agonist 0, S1P2 agonist -5, GALR2 blocker 9, MRP1 act -3 and S1P2 blocker -33.
Screening CC(C)NC(=S)N/N=C/c1cc(Br)ccc1O returned GALR2 agonist -2, GALR2 blocker 8 and MRP1 act 5.0*.

Screening data as filed in PubChem BioAssay.
